Inconclusive results are not listed. Where a call stands in place of a potency, no number is given. Activity calls are given as the source filed them. Calls follow the shape of the dose curve; as a rule, active = well fitted curve in the direction sought with a large enough effect in the repeat runs; inconclusive = weak or mixed curves; inactive = no such curve, though single readings can be large; an effect the other way counts as inactive or inconclusive.
Experiment: A CellTox Green Cytotoxicity Assay to monitor cytotoxicity in HepG2 cells - 40 hour (AID 1224879); also: nearly all actives have a fitted effect of over 40% in size
Conditions: CellTox Green fluorescence; series mostly up to 76.8 µM
How it was run: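 Fluorescent DNA-binding dye, 600 HepG2 cells/well, 5 h preincubation then compound in DMSO; same plates read at 0–40 h, 37 C.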

SMILES | Potency
N#CCCC#N | inactive
Nc1ccccc1Cl | inactive
ClCCOCOCCCl | inactive
CNC(=O)O/N=C(\C)SC | inactive
CC1CN1P(=O)(N1CC1C)N1CC1C (configuration not stated) | inactive
BrCCCCCCBr | inactive
COc1cccc(C(=O)NN(C(=O)c2cc(C)cc(C)c2)C(C)(C)C)c1C | inactive
CNC(=O)Oc1ccccc1C1OCCO1 | inactive
O=C1CN=C(c2ccccc2)c2cc([N+](=O)[O-])ccc2N1 | inactive
O=C(NCO)NCO | inactive
CC1CCC(=O)O1 (configuration not stated) | inactive
CCCCCCBr | inactive
O=c1oc2ccccc2c(O)c1C1CCCc2ccccc21 (configuration not stated) | inactive
CCCCCCI | inactive
OCCBr | inactive
CCCCP(CCCC)CCCC | inactive
CCNc1nc(NC(C)C)nc(OC)n1 | inactive

SMILES | Potency
CNC(=O)Oc1ccc(N(C)C)c(C)c1 | inactive
CC1(C)C(=O)NC(=O)NC1=O | inactive
Clc1ccccc1N1CCNCC1 | inactive
ClCC(Cl)(Cl)Cl | inactive
c1ccc(N2CCNCC2)cc1 | inactive
NC(=S)C(N)=S | inactive
C=CC1CC=CCC1 (configuration not stated) | inactive
OCCSCSCCO | inactive
CC1(C)COP(Oc2ccccc2)OC1 | inactive
CC(C)CC#N | inactive
O=C1CN2CCOC2(c2ccccc2Cl)c2cc(Cl)ccc2N1 (configuration not stated) | inactive
ClC(Br)Br | inactive
[O]=[Cd] | inactive
C[N+](=O)[O-] | inactive
CC(N)=S | inactive
C#CCN1C(=O)COc2cc(F)c(N3C(=O)C4=C(CCCC4)C3=O)cc21 | inactive
CC(C)(C)NCC(O)c1cc(Cl)c(N)c(Cl)c1 (configuration not stated) | inactive

Experiment: qHTS RealTime-Glo MT Cell Viability Assay in HEK293 cells - 0 hour (AID 1224880); also: top concentration of the series differs between compounds; nearly all actives have a fitted effect of over 45% in size
Conditions: RealTime-Glo luminescence; series mostly up to 76.8 µM
How it was run: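 Measured as luminescence from the same continuously cultured HEK293 wells at successive time points (0, 8, 16, 24, 32, 40 h) after compound addition. Reagent present from seeding; dosing at 5 h; incubation 37 C.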

SMILES | outcome
N#CCCC#N | inactive
Nc1ccccc1Cl | inactive
ClCCOCOCCCl | inactive
CNC(=O)O/N=C(\C)SC | inactive
CC1CN1P(=O)(N1CC1C)N1CC1C (configuration not stated) | inactive
BrCCCCCCBr | inactive
COc1cccc(C(=O)NN(C(=O)c2cc(C)cc(C)c2)C(C)(C)C)c1C | inactive
CNC(=O)Oc1ccccc1C1OCCO1 | inactive
O=C1CN=C(c2ccccc2)c2cc([N+](=O)[O-])ccc2N1 | inactive
O=C(NCO)NCO | inactive
CC1CCC(=O)O1 (configuration not stated) | inactive
CCCCCCBr | inactive
O=c1oc2ccccc2c(O)c1C1CCCc2ccccc21 (configuration not stated) | inactive
CCCCCCI | inactive
OCCBr | inactive
CCCCP(CCCC)CCCC | inactive
CCNc1nc(NC(C)C)nc(OC)n1 | inactive
CNC(=O)Oc1ccc(N(C)C)c(C)c1 | inactive
CC1(C)C(=O)NC(=O)NC1=O | inactive

SMILES | outcome
Clc1ccccc1N1CCNCC1 | inactive
ClCC(Cl)(Cl)Cl | inactive
c1ccc(N2CCNCC2)cc1 | inactive
NC(=S)C(N)=S | inactive
C=CC1CC=CCC1 (configuration not stated) | inactive
OCCSCSCCO | inactive
CC1(C)COP(Oc2ccccc2)OC1 | inactive
CC(C)CC#N | inactive
CN1CCC(O)(c2ccc(F)cc2)C(C(=O)c2ccc(F)cc2)C1 (configuration not stated) | inactive
CC1COC2(c3ccccc3Cl)c3cc(Cl)ccc3NC(=O)CN12 (configuration not stated) | inactive
O=C1CN2CCOC2(c2ccccc2Cl)c2cc(Cl)ccc2N1 (configuration not stated) | inactive
ClC(Br)Br | inactive
[O]=[Cd] | inactive
ClC(Cl)C(Cl)Cl | inactive
C[N+](=O)[O-] | inactive
CC(N)=S | inactive
C#CCN1C(=O)COc2cc(F)c(N3C(=O)C4=C(CCCC4)C3=O)cc21 | inactive
[As]#[In] | inactive
CC(C)(C)NCC(O)c1cc(Cl)c(N)c(Cl)c1 (configuration not stated) | inactive

Source: PubChem BioAssay (Tox21)
